The record followed here is PubChem BioAssay.

Values joined by “and” are separate entries in the source; they are usually repeats but may differ in a detail not shown here. Equal entries are not always repeated. Active and inactive are the calls of the source.

Assay [1] concerns Plasmodium falciparum Sir2 (PF13_0152, Sir2A). As to the kind of experiment: Plasmodium falciparum Sir2A binding compounds – biochemical, small-molecule microarray, 635 nm fluorescence, primary screen (AID 1098).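 Note: score merges spot fluorescence intensity with its signal-to-noise ratio.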 The conditions noted are these: fluorescence 635 nm, higher = more signal.
Assay [2] is described as follows: probe aDKK1 binding to arrayed compounds – biochemical, biotinylated probe, 635/667 nm fluorescence, primary screen (AID 1099).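 Note: score merges 667nm spot fluorescence with signal to noise across triplicate slides; reference of the scale not given here.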 The conditions noted are these: small-molecule microarray, higher = more signal.
Assay [3] can be described thus: probe aCHRDL2 binding to arrayed compounds – biochemical, biotinylated probe, 635/667 nm fluorescence, primary screen (AID 1100). Conditions: small-molecule microarray, higher = more signal.
Assay [4] in a line: change in splice reporter luminescence, either direction, cell-based, HEK293, spliceosome inhibition project, primary screen (AID 1101).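 Note: HEK293 cells carrying a splicing-competent luciferase reporter gene; test concentration not given here.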 Conditions: HEK293 splicing luciferase reporter, 24 h, higher = more signal, called active from +8 up or from −8 down. In general terms: Reporter assays use an easily measured gene product as a stand-in for the process of interest.
Assay [5] addresses Fibroblast growth factor 10 (Homo sapiens) (UniProt O15520). As to the kind of experiment: compounds binding fibroblast growth factor 10 – biochemical, small-molecule microarray, 635 nm fluorescence, primary screen (AID 1102). Conditions: FGF10 binding, fluorescence 635 nm, higher = more signal.
In assay [6] the test system is glycogen synthase kinase-3 (GSK3A per assay name; protocol says GSK3B). Nature of the assay: compounds binding glycogen synthase kinase-3 – biochemical, small-molecule microarray, 635 nm fluorescence, GSK3A, primary screen (AID 1103). Note: the record names both GSK3A and GSK3B. The conditions noted are these: fluorescence 635 nm, higher = more signal.
For assay [7], the target named is Epidermal growth factor receptor (Homo sapiens) (UniProt P00533). Nature of the assay: compounds binding epidermal growth factor receptor – biochemical, small-molecule microarray, 635 nm fluorescence, primary screen (AID 1104).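 Note: score merges 667 nm emission intensity with spot signal to noise over triplicate slides.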 The conditions noted are these: EGFR binding, higher = more signal.
Sequence of Epidermal growth factor receptor (Homo sapiens) (P00533 whole entry, looked up): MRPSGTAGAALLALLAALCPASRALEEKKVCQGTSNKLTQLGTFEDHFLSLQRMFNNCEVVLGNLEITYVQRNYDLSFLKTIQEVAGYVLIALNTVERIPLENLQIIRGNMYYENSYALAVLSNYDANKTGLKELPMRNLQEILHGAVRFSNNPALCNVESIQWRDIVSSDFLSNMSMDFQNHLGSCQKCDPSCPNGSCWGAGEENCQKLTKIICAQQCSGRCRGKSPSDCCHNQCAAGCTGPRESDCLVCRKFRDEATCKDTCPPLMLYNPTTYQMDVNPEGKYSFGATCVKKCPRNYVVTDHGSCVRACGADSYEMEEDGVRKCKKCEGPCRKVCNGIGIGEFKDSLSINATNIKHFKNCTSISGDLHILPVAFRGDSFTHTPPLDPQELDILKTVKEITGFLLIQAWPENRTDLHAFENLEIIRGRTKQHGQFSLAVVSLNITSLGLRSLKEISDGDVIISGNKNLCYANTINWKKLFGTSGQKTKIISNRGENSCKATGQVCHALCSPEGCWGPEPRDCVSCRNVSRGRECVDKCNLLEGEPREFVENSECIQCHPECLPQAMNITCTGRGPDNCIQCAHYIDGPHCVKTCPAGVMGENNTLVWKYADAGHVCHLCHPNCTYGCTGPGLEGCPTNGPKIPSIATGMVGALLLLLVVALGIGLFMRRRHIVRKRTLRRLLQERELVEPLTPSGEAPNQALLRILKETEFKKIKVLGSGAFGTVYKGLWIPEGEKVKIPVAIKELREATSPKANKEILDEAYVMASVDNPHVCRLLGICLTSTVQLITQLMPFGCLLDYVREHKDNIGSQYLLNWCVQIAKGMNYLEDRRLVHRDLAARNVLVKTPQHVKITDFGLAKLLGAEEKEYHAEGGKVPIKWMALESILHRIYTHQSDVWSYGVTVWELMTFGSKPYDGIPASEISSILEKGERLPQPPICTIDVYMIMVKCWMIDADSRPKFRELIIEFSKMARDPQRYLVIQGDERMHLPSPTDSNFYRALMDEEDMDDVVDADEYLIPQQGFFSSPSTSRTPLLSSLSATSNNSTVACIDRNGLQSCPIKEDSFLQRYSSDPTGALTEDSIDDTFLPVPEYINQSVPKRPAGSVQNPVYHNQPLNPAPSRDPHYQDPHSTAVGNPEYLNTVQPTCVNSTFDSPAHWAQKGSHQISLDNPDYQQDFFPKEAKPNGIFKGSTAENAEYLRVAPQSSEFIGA
In assay [8] the target is Follistatin-related protein 3 (Homo sapiens) (UniProt O95633). Nature of the assay: compounds binding follistatin-related protein 3 – biochemical, small-molecule microarray, 635 nm fluorescence, primary screen (AID 1105).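 Note: score merges emission near 667 nm and signal to noise per printed spot across three slides.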 Conditions: FSTL3 binding, higher = more signal.
Sequence of Follistatin-related protein 3 (Homo sapiens) (O95633 whole entry, looked up): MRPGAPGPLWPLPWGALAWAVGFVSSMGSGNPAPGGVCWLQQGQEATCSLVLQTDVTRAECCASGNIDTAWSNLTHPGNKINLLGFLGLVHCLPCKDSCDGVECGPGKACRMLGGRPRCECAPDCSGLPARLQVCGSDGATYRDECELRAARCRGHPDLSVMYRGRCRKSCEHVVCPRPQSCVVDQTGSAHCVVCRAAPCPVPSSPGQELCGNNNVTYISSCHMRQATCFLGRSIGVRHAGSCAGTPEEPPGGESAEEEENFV
The target of assay [9] is Dickkopf-related protein 1 (Homo sapiens) (UniProt O94907). Nature of the assay: small molecules binding DKK1 protein – biochemical, small-molecule microarray, 635 nm fluorescence scan, primary screen (AID 1106).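 Note: score merges emission near 667 nm with signal to noise over three replicate slides.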 Conditions: higher = more signal.
Sequence of Dickkopf-related protein 1 (Homo sapiens) (O94907 whole entry, looked up): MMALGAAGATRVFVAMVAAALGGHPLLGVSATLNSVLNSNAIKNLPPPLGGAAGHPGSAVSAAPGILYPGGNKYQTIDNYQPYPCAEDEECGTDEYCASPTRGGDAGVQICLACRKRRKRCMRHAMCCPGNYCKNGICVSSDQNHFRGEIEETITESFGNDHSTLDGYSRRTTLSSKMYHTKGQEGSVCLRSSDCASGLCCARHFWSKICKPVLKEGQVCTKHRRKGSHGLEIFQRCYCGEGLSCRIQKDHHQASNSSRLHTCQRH
For assay [10], the system named is Inhibin beta A chain (activin A). Nature of the assay: small molecules binding activin A – biochemical, small-molecule microarray, 635 nm fluorescence scan, primary screen (AID 1107).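 Note: mouse activin A protein probed at 4.33 µg/mL on printed slides; score merges bound-protein fluorescence near 667 nm with spot signal-to-noise.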 Conditions: INHBA, higher = more signal.

Sequence of Fibroblast growth factor 10 (Homo sapiens) (O15520 whole entry, looked up): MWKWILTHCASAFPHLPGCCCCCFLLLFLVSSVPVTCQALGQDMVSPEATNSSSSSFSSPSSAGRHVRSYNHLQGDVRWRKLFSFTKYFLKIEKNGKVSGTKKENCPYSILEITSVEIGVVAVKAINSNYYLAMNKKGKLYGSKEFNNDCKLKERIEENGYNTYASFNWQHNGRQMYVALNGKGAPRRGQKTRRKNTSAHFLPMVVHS

With `COC(=O)C1=C2N(Cc3ccccc3)C(C)=C(C(=O)OC)[C@@H](c3ccccc3)N2C(=O)[C@](O)(C(=O)OC)C1`, the composite z-score in assay [1] is 0.271 and 0.0802; in [2], -0.17 and -0.241; in assay [3] it was -0.684 and -0.512; in [5] it was 0.622 and 0.395; in [6], 0.943 and 0.479; in [7], 0.273 and 0.585. The composite z-score was 0.963 and 0.359 in [8]; 0.916 and 0.574 in assay [9]; -0.146 and 0.22 in assay [10]. In assay [4], the z-score is -0.229 (inactive) and 0.213 (inactive).

For `CC(C)OC(=O)C=C1C[C@@H](c2ccccc2)O[C@@H](c2ccccc2)O1`, the composite z-score in assay [1] is 0.733 and 1.54; in assay [2], 0.164 and 0.272; in assay [3], 0.0614 and 0.847; in assay [5] it was 1.45 and 1.42; in [6], 1.34 and 1.31; in [7], 0.65 and 0.664. Besides, the composite z-score in assay [8] is 1.44 and 1.41; in assay [9], 0.527 and 0.481; in assay [10], -0.0632 and 1.05. In addition, the z-score in [4] is 0.0661 (inactive) and 2.56 (inactive).

Turning to `C=CCN(CCCC)C(=O)C(c1cccs1)N(C(=O)/C=C\C(=O)O)c1c(Cl)cccc1CO` (stereo not given), the composite z-score in assay [1] is 0.129 and 1.61; in [2], -0.0631 and -0.131; in assay [3], 1.25 and 0.906; in assay [5] it was -2.81 and -1.97; in [6], -0.944 and -0.892; in assay [7], -2.16 and -2.02. Besides, the composite z-score in [8] is -1.44 and -2.65; in assay [9], -3.42 and -2.44; in assay [10] it was -3.52 and -2.04. Further, in [4], the z-score is 0.173 (inactive) and 0.771 (inactive).

For the molecule `C[N+](C)(C)CCCCNC(=O)[C@H]1C[C@H]2C(=O)N[C@@H](CCCC[N+](C)(C)C)C(=O)N2[C@H]1c1ccc(O)cc1`, the composite z-score was 1.3 and 1.94 in [1]; -0.237 and -0.18 in [2]; -0.904 and -0.983 in [3]; 1.56 and 1.47 in assay [5]; 1.31 and 0.668 in assay [6]; 1.16 and 0.868 in [7]. Further, the composite z-score in [8] is 1.44 and 1.34; in assay [9], 2.03 and 1.92; in assay [10], 1.02 and 0.383. For the same molecule, in assay [4], the z-score was 0.411 (inactive) and -1.57 (inactive).

Take `CCCCCN1CC=CC23O[C@@H]4C=CCCOC(=O)C4[C@H]2C(=O)N(C(C)CO)[C@@H]3C1=O` (stereo not given in full): the composite z-score in assay [1] is 1.83 and 0.878; in assay [2] it was -1.21 and 0.263; in assay [3], -0.532 and 0.779; in assay [5], 0.0253 and -0.6; in [6], 0.375 and -0.449; in assay [7], -0.655 and -0.706. The composite z-score was 0.164 and -0.32 in assay [8]; -0.057 and -0.695 in [9]; -0.131 and 0.537 in [10]. In addition, the z-score in assay [4] is 0.691 (inactive) and 0.361 (inactive).

With `C=CCN(C(=O)C1N(CCCCCCO)C(=O)C2C(C(=O)O)C3C=CC21O3)C(C)(C)C` (stereo not given), the composite z-score in [1] is 2.09 and 0.74; in assay [2] it was -0.164 and -0.432; in assay [3] it was 0.991 and 1.09; in assay [5] it was -2.17 and -2.31; in assay [6], -1.18 and -1.05; in assay [7] it was -2.13 and -1.6. Further, the composite z-score is -2.45 and -1.52 in assay [8]; -3.24 and -3.14 in assay [9]; -3.68 and -2.77 in assay [10]. In [4], the z-score was 0.717 (inactive) and 1.5 (inactive).

For `C=CCN(C(=O)C1N(C(C)(C)CO)C(=O)C2C(C(=O)O)C3C=CC21O3)c1ccc(OC)cc1` (stereo not given), the composite z-score in assay [1] is -0.138 and 0.012; in [2], 0.0931 and -0.0192; in assay [3] it was 1.23 and 1.02; in assay [5], -0.966 and -2.03; in [6], -0.751 and -1.28; in [7] it was -1.84 and -1.43. The composite z-score in [8] was -2.02 and -2.33; in [9] it was -4.14 and -3.71; in [10], -1.01 and -5.89. Moreover, in assay [4], the z-score was -1.01 (inactive) and 0.0922 (inactive).

As to `CO[C@@H]1COC(=O)CC=C[C@H](C)[C@@H](NS(=O)(=O)c2ccc(C)cc2)COC(=O)CC=C[C@@H]1C`, the composite z-score in assay [1] was 0.462 and 1.72; in [2], -0.378 and -0.3; in assay [3], -0.823 and -0.867; in [5], 0.819 and 0.365; in [6] it was 0.875 and 0.415; in [7] it was 0.858 and 0.943. The composite z-score is 1.32 and 1.4 in [8]; 0.597 and 1.3 in [9]; -0.113 and 1.32 in assay [10]. Further, the z-score in [4] was -0.338 (inactive) and -0.57 (inactive).

Turning to `CCOC(=O)C[C@H]1[C@H](OC(=O)c2ccccc2-c2ccccc2)[C@@H](NC(=O)Cc2ccc(OC)cc2)c2cc(OCCCO)ccc2N1C(=O)c1ccc2ccccc2n1`, the composite z-score in assay [1] was 0.108 and 0.154; in assay [2], -0.114 and 0.575; in assay [3] it was 0.0078 and 0.468; in assay [5], 0.43 and 0.682; in [6], 0.0554 and 0.185; in [7], 0.219 and -0.108. In addition, the composite z-score is 0.0539 and 0.0407 in assay [8]; 0.404 and 0.209 in assay [9]; 0.773 and 0.105 in [10]. The z-score in assay [4] is -0.472 (inactive) and -0.891 (inactive).

Regarding `C=C[C@@H](OC)[C@H](O)c1ccc(OCCO)cc1`, the composite z-score in assay [1] was 1.43 and -0.202; in [2], 0.644 and -0.649; in assay [3] it was 0.75 and 0.283; in assay [5] it was -0.72 and -1.24; in assay [6], -0.586 and -1.15; in [7], -1.55 and -0.957. For the same molecule, the composite z-score in assay [8] was -0.782 and -0.109; in [9], -1.06 and -0.955; in [10], -0.294 and -1.79. Also, in assay [4], the z-score was -0.462 (inactive) and -2.83 (inactive).

On to `CO[C@@H]1COC(=O)[C@H](Cc2ccccc2)NC(=O)CC=C[C@@H](C)[C@H](OC)COC(=O)[C@@H](C)NC(=O)CC=C[C@H]1C`, for which the composite z-score in assay [1] is 1.58 and 0.899; in assay [2], -0.447 and -0.987; in assay [3], -1.06 and -1.37; in assay [5], 0.497 and 0.956; in assay [6], 1.07 and 0.496; in assay [7], 0.882 and 0.64. In addition, the composite z-score is 1.29 and 0.876 in assay [8]; 0.696 and 1.67 in assay [9]; 1.42 and 0.336 in assay [10]. Also, the z-score in assay [4] was -1.14 (inactive) and -1.29 (inactive).

With `CC(C)=NOC[C@@H](O)COCc1ccco1`, the composite z-score in [1] is 1.21; in assay [2], -0.254; in assay [3], -0.0658; in [5], -0.341; in assay [6], -1.15; in assay [7], -0.298. Also, the composite z-score was -0.628 in assay [8], 0.421 in [9] and 0.912 in assay [10]. The z-score in assay [4] is 0.638 (inactive).

With `C[C@@H]1CC[C@H]2C(=O)NC[C@@H](O)CN2[C@H]1c1ccc(Br)cc1`, the composite z-score in assay [1] was 0.102 and 0.107; in assay [2], -0.214 and -0.138; in assay [3], -0.0441 and -0.0598; in [5], -0.0319 and -0.141; in assay [6] it was -0.645 and -0.288; in assay [7], -0.251 and -0.159. Besides, the composite z-score in assay [8] was -0.348 and -0.394; in [9], -0.219 and -0.179; in [10], 0.747 and 0.211. The z-score in [4] was 0.338 (inactive) and 0.0732 (inactive).

With `COC(=O)[C@@]1(Cc2ccccc2)[C@H]2c3cc(C(=O)N(C)C)n(Cc4ccc(C)c(F)c4F)c3C[C@H]2CN1C(=O)c1ccccc1`, the composite z-score is 1.07 and 0.37 in assay [1]; 1.39 and 0.861 in assay [2]; 1.31 and 1.05 in assay [3]; 0.365 and 1.01 in [5]; 0.22 and 1.32 in [6]; -0.542 and 0.652 in assay [7]. Besides, the composite z-score is -0.0958 and 1.42 in assay [8]; -1.07 and 0.472 in [9]; 0.885 and 1.09 in assay [10]. In addition, in [4], the z-score is -2.38 (inactive) and -2.61 (inactive).
